Sampled rows, rich in hits. Any-hit rate of the full collection: about 4%.
GRP78 ERSR act: induces the endoplasmic reticulum stress response in human glioma cells; U87-MG GRP78 promoter luciferase reporter, 16 h; Potency, µM, usual class: activators; actives 0.02% (n = 420,000); AID 602332; active = well fitted activation curve with a large enough effect; also: series mostly up to about 76 µM; nearly all actives have a fitted effect of over 35% in size
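Stably transfected U87-MG human glioma cells carrying a GRP78-based luminescent sensor were seeded at 1000 cells/well, pin-dosed with compounds and incubated 16 h. Luciferase reagent was then added, and end-point luminescence was read after 10 min at room temperature.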
TRHR enhancer: allosterically enhances the human TRH receptor; actives 0.66% (n = 360,000); enhancement, % at 2 µM; TRHR cells, fluo-8 calcium fluorescence, EC20 TRH enhancement; P34981; in the data active = enhancement above about 30%
Target sequence (P34981 whole entry, looked up): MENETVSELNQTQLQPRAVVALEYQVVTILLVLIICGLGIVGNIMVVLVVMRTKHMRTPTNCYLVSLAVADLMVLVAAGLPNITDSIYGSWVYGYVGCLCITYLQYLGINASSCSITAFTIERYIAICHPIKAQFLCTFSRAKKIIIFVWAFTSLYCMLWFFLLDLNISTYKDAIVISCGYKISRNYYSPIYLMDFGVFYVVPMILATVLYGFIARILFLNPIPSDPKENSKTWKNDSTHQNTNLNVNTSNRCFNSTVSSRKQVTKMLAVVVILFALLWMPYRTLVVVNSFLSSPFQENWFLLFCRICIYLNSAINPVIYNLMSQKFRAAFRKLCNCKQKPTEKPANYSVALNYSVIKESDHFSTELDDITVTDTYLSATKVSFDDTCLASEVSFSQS
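TRHR-expressing cells loaded with fluo-8 calcium dye were read kinetically (ex 480/em 530) during compound addition, then stimulated with an EC20 of TRH (10 nM final). Enhancement of the Gq-mediated intracellular calcium response was scored.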
TRHR agonist: activates the human TRH receptor; activation, % at 2 µM; P34981; TRHR cells, calcium flux fluo-8, FDSS agonist mode; AID 493084; actives 0.18% (n = 360,000)
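Agonist-mode FDSS calcium read (Ex 480/Em 530, 1 s cycles) in 1536-well TRHR cells with fluo-8 dye, after 10-cycle baseline and 23 nL compound addition; TRH at EC20 (10 nM final) added afterwards for the enhancer phase.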
D1 PAM: potentiators of human D1 dopamine receptor. potentiation, % at 10 µM. actives 0.036% (n = 360,000). P21728. HEK293 TREx D1 cells, calcium flux, dopamine EC20 potentiation; in the data active = potentiation above about 30%
D1 agonist: agonists of human D1 dopamine receptor; P21728; HEK293 T-REx D1 cells, calcium flux, agonist mode; activation, % at 2 µM; actives 1% (n = 360,000)
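Inducible HEK293 T-REx D1 cells, force-coupled to calcium signalling, were plated at 4000 cells/well with tetracycline and held overnight at 30 C. After no-wash calcium dye loading, compound-evoked calcium rise over 180 s flagged agonists.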
D1 antag: human D1 dopamine receptor antagonism | HEK293 TREx D1 cells, calcium flux, dopamine EC80; active compounds read low | actives 3.2% (n = 360,000) | AID 504652 | activity change, negative = inhibition, % at 10 µM; in the data active = activity change below about -30%
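HEK293 T-REx cells expressing inducible, force-coupled D1 receptor; no-wash Ca dye, 30–90 min RT. Cmpd → 180 s read at 1 Hz → EC80 DA → 180 s read.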
Of the large screens only hits and unclear results are named; the others gave an inactive call. Rule as the data show it, unless noted: active = activation above about 30%; inactive = the rest.

Cc1c(-c2cccc(NC(=O)Nc3ccccc3)c2)nc2ncccn12	D1 antag -56.4
Cc1nc(NC(=O)c2ccccc2)sc1C1(C)CC(c2c(Cl)cccc2Cl)=NO1 (stereo not given)	D1 antag -35.5
CC(C)CCNC(=O)C(=O)Nc1cc2c3c(c1)CCC(=O)N3CCC2	none
COc1ccc(-c2ccc(C#N)c(SCC(=O)NCc3ccco3)n2)cc1OC	none
CCOC(=O)CC(NC(=O)Cn1nnc(-c2ccc(C(F)(F)F)cc2)n1)c1ccc(C)cc1 (stereo not given)	none
COc1ccc(C(=S)NCS(=O)(=O)c2ccc(C)cc2)cc1	D1 antag -35
C/C(CCc1ccco1)=N\NC(=O)CNc1c(Br)cc(Br)cc1Br	D1 antag -44
Cc1ccc(S(=O)(=O)N(CC(=O)O)Cc2ccco2)cc1	none
COc1ccc(Cl)cc1NS(=O)(=O)c1cccc(C(=O)NC2CCN(Cc3ccccc3)CC2)c1	none (no result: TRHR enhancer, TRHR agonist, D1 PAM, D1 agonist, D1 antag)
Clc1ccccc1CN1CCN(/N=C/C=C\c2ccco2)CC1	none
O=C1CCC[C@@H]2C[C@@]3(C[C@@H]4CCN1[C@H]24)Nc1cc([N+](=O)[O-])ccc1NC3=NCc1ccccc1	none (no result: TRHR enhancer, TRHR agonist, D1 PAM, D1 agonist, D1 antag)
Cc1[nH]n(-c2ccccc2)c(=O)c1C=NC1CCCCCC1	none
O=C(NCCc1ccccc1C(F)(F)F)c1cc(COc2ccccc2)on1	none (no result: TRHR enhancer, TRHR agonist, D1 PAM, D1 agonist, D1 antag)
CC(=O)Oc1ccc(C(=O)Cc2ccccn2)c(O)c1	none
CCCCn1c(=N)n(CC(O)COc2ccccc2)c2ccccc21 (stereo not given)	none
CC(C)c1ccc(N2C(=O)/C(=C/N(C)C)SC2=S)cc1	TRHR agonist 47.1, D1 agonist 98.7
CSc1ccc(-c2nc3cccc(C)n3c2Nc2ccc3c(c2)OCO3)cc1	none
CCOc1ccc(N(CC(=O)Nc2cccc(F)c2)S(=O)(=O)c2c(C)noc2C)cc1	D1 antag -34.3
COc1ccc(CCn2c(C3CCCCC3)nc3c(c(=O)c4ccccc4n3C)c2=O)cc1OC	none
CCOC(=O)c1c(-c2ccc3ccccc3c2)csc1NC(=O)CCCC(=O)O	D1 antag -56
CC(C)CNc1nc(S(=O)(=O)c2ccccc2)c(Cl)s1	D1 antag -36.9
Cc1ccc(C([O-])=C(C(=S)NCc2ccccc2)[n+]2cccc(CO)c2)cc1[N+](=O)[O-]	none (no result: TRHR enhancer, TRHR agonist, D1 PAM, D1 agonist, D1 antag)
Brc1ccccc1OCCCN1CCCC1	D1 antag -45
COc1cccc(CN2CCc3nnc(CCc4ccccc4)n3CC2)c1OC	none (no result: TRHR enhancer, TRHR agonist, D1 PAM, D1 agonist, D1 antag)
Cc1ccccc1OCCn1c(=N)n(C(C)C)c2ccccc21	D1 agonist 43.2
Cc1cccc(OCC(=O)O/N=C(\N)c2ccc(Cl)cc2)c1	D1 antag -43.5
COc1cc2c(NC3CCN(C)CC3)nc(N3CCCN(C)CC3)nc2cc1OCCCN1CCOCC1	none (no result: TRHR enhancer, TRHR agonist, D1 PAM, D1 agonist, D1 antag)
CC(=O)Nc1ccc(Nc2nc(Cl)nc(Nc3ccc(NC(C)=O)cc3)n2)cc1	D1 antag -36.2
COc1cccc(/C=N\NC(=O)c2cc(OCC(F)(F)F)ccc2OCC(F)(F)F)c1	D1 agonist 33
Cc1cc(C)c2c(=O)[nH]c(SCC(=O)Nc3ccc(N(C)C)cc3)nc2n1	D1 antag -35.2
C#CCOCCOCCOCCNc1nc(N2CCN(C(=O)CCCCCCCCCCNC(=O)[C@H](CCCCN)n3cc(C)nn3)CC2)nc(N2CCN(C(=O)CCCCCCCCCCNC(=O)[C@@H]([C@H](C)O)n3cc(C)nn3)CC2)n1	D1 agonist 33.8
Cc1cccc(N2CCCn3c2nc2c3c(=O)n(CC(=O)OCc3ccccc3)c(=O)n2C)c1	D1 antag -55.1 (no result: GRP78 ERSR act)
CCCCn1c(=O)[nH]c2nc3cc(N)ccc3nc2c1=O	TRHR agonist 108, D1 agonist 207
Cc1cc(C)n2nc(SCC(=O)NC3CCCC(C)C3C)nc2n1 (stereo not given)	none
COc1ccc(-c2noc(N3CCC(C(=O)Nc4cc(OC)ccc4OC)CC3)n2)cc1	none
COc1ccc(N2CCN(C(=O)c3cc4c(s3)CCCCC4)CC2)cc1	D1 antag -57
CC1CCCC(NC(=O)COC(=O)COc2ccc(Cl)cc2)C1C (stereo not given)	none
CCN(C(=O)COn1nnc2ccc(S(=O)(=O)N(C)C)cc21)C1CCS(=O)(=O)C1 (stereo not given)	none
Cc1c(/C=C(\C#N)C(=O)Nc2cccc(Cl)c2)c2ccccc2n1Cc1ccccc1	D1 agonist 31.8
